Source: PubChem BioAssay AID743048 (Broad Institute, 2013)
Results with a measured potency or affinity are listed apart. A number with no mark means an inactive call. The rule behind the calls is not given here.

What follows are compounds tested against Paired box protein Pax-2 (Homo sapiens) (UniProt Q02962) (assay: PAX2 cell-based inhibition, dose response, selectivity assay for PAX8 inhibitor project, plate reader, dry powder samples (AID 743048)). Details: Pax2 cell-based reporter; series mostly up to 50 µM; activity, negative = inhibition: at the top concentration.
Sequence of Paired box protein Pax-2 (Homo sapiens) (Q02962 whole entry, looked up): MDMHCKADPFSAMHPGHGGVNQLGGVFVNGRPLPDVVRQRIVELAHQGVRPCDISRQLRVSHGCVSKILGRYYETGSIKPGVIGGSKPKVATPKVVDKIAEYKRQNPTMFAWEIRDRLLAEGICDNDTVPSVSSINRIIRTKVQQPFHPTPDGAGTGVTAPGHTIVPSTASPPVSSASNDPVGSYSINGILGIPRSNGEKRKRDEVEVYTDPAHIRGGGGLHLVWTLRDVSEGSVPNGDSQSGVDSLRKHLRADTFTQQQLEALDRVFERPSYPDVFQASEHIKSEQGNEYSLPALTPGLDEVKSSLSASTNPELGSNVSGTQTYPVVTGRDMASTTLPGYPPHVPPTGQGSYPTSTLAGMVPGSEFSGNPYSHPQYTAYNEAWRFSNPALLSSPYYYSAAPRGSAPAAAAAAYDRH

| Structure (SMILES) | activity, negative = inhibition |
| --- | --- |
| O=C(CCCN1C(=O)/C(=C\c2cccc(Br)c2)SC1=S)Nc1ccccn1 | 43.3% |
| CN(C[C@H]1N[C@@H](CO)[C@@H]1c1ccc(C2=CCCC2)cc1)C(=O)c1cccc(F)c1 | 279% [at 35 µM] |
| O=C(CCCN1C(=O)/C(=C\c2cccc(Br)c2)SC1=S)Nc1cccnc1 | 46.5% |
